# Results: PubChem BioAssay (NCI)
# Compounds without any hit were thinned out: in the full panel of roughly 83,000, 20% have a hit.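 Single-concentration screen, 48 h exposure, 96-well plates. Endpoint: percent growth. Below 10 = active.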 Values without a mark were called inactive. The source made the active and inactive calls.
# How the values were obtained:
# Assay in all cases: NCI-60 one-dose screen, 48 h (100 = growth as untreated, 0 = no growth, -100 = all killed)
# Conditions in all cases: 10 µM unless noted
# [1] = system: HCT-15 colon
# [2] = system: HT29 colon
# [3] = system: SNB-19 CNS
# [4] = system: U251 CNS
# [5] = system: PC-3 prostate
# [6] = system: SK-MEL-5 melanoma
# [7] = system: UACC-62 melanoma
# [8] = system: SK-MEL-28 melanoma
# [9] = system: SK-MEL-2 melanoma
# [10] = system: EKVX NSCLC
# [11] = system: SN12C renal
# [12] = system: UO-31 renal
# [13] = system: TK-10 renal
# [14] = system: ACHN renal
# [15] = system: CAKI-1 renal
# [16] = system: A498 renal
# [17] = system: MOLT-4 leukemia
# [18] = system: LOX IMVI melanoma
# [19] = system: CCRF-CEM leukemia
SMILES,growth [1],growth [2],growth [3],growth [4],growth [5],growth [6],growth [7],growth [8],growth [9],growth [10],growth [11],growth [12],growth [13],growth [14],growth [15],growth [16],growth [17],growth [18],growth [19]
Cc1ccc(-c2nc(C(Cl)Cl)n3nc(-c4ccccc4)cc3n2)cc1,-26.8% (active),-43.6% (active),27.4%,-42.1% (active),-13% (active),78.5%,-8.44% (active),85.9%,55.9%,35.3%,70.4%,46.9%,-68.6% (active),3.72% (active),4.32% (active),77.8%,103%,,
Cc1cc(N/N=C/c2nc(-c3ccc(Br)cc3)oc2C)c2cc(Br)ccc2n1,6.22% (active),-16.1% (active),41.7%,-9.51% (active),77.2%,92.9%,73.9%,,99%,90.9%,26.8%,58.7%,82%,64.9%,,85.7%,7.29% (active),-37.6% (active),-4.62% (active)
COc1ccc(-c2c(N)n[nH]c2-c2cc(OC)c(OC)c(OC)c2)cc1,24.6%,4.25% (active),35.9%,23.5%,40.9%,0.844% (active),25.7%,,,48%,38.5%,27.3%,59.8%,40%,57%,-3.53% (active),25.4%,43.2%,
Clc1cc(Cl)cc(-c2ccc(-c3ccc(/C=N/NC4=NCCN4)cc3)s2)c1,-62.4% (active),0.288% (active),53.2%,-79% (active),35.1%,88.1%,68.1%,97.3%,101%,92.6%,25.9%,53.6%,47%,59%,58.4%,88%,14.7%,,
CC(=O)Oc1csc(N(C(C)=O)c2cccc(C(F)(F)F)c2)n1,94.4%,102%,97.8%,88.3%,85.6%,92.1%,89.2%,,96.7%,46.1%,89.6%,91%,108%,102%,,85.2%,104%,92.3%,60.9%
COc1ccc(S(=O)(=O)n2cc(C(=O)C(=O)Nc3ccncc3)c3ccccc32)cc1F,84.2%,83.9%,78.9%,77.4%,79.8%,73.5%,65.5%,,,39.5%,73.7%,81.8%,102%,66.7%,55.3%,73.4%,,70.2%,
COc1ccc(-c2ccc(-c3ccc(C(=N)N)cn3)s2)cc1OC,99.8%,65.5%,94.7%,88.3%,93.5%,88.7%,98.1%,98%,109%,89.1%,90.6%,85.7%,128%,93.8%,110%,78.5%,72.2%,,97.6%
c1ccc(Nc2nc(Nc3ccccc3)nc(Nc3ccccc3)n2)cc1,82.9%,75.3%,98.3%,91.4%,79.7%,78%,83%,,85.8%,77.9%,100%,55.5%,74.6%,91.9%,85%,79%,65.7%,82.7%,
Cc1ccc(-c2cc3nc(C(Cl)Cl)nc(-c4cccnc4)n3n2)cc1,-23.4% (active),-27% (active),23.4%,-15.3% (active),-4% (active),44.8%,33.3%,53.2%,77.8%,-2.59% (active),55.1%,35.9%,6.78% (active),1.65% (active),2.71% (active),37.3%,27.8%,,
N=C(N)c1ccc(-c2ccc(-c3ccc4ccccc4c3)s2)cc1,3.41% (active),-42% (active),97.1%,27%,91.6%,93.9%,96.9%,100%,104%,105%,95.8%,84.6%,27%,97.1%,92.3%,91.3%,76.3%,,64.1%
O=C(O)C1CCCCN1c1nc(Cl)nc(Cl)n1 (stereo not given),102%,106%,102%,104%,99.3%,97.3%,99.8%,,104%,99.8%,103%,98.1%,103%,113%,,90%,104%,95.8%,105%
Cc1[nH]c2ccc(F)cc2c1CCNC(=O)C1CCN(C(=O)c2ccccc2)C1 (stereo not given),93.4% [25 µM],101% [25 µM],93.2% [25 µM],92.8% [25 µM],79.9% [25 µM],82.2% [25 µM],93.3% [25 µM],95.1% [25 µM],113% [25 µM],80.5% [25 µM],95% [25 µM],77.1% [25 µM],86.9% [25 µM],96.3% [25 µM],77.1% [25 µM],43.8% [25 µM],91.6% [25 µM],,
c1ccc(-c2nc(N3CCNCC3)c3nc(-c4ccccc4)oc3n2)cc1,-81.3% (active),-86.6% (active),5.98% (active),-93.5% (active),-62.3% (active),36.2%,-92.8% (active),101%,93.3%,74.3%,-92.2% (active),-91.6% (active),-85.3% (active),-99.2% (active),-85.3% (active),80.6%,-34.6% (active),,
Cc1ccc(-c2cc3nc(C(Cl)Cl)nc(-c4ccccc4C)n3n2)cc1,33.2%,8.13% (active),70.2%,46.3%,43.1%,82.6%,59.7%,89.1%,94.5%,71.1%,86.7%,75.3%,54.8%,49.1%,,74.4%,62.9%,,96.1%
NC(N)=N/N=C/c1ccc(-c2ccc(-c3cc(Cl)cc(Cl)c3)s2)cc1,-74.5% (active),-74.9% (active),40%,-84.1% (active),-38.5% (active),86.9%,48.2%,96.5%,103%,96.1%,-53.8% (active),72.2%,-68.8% (active),-2.94% (active),50%,73%,17.4%,,
COc1ccc2cc(-c3ccc(-c4ccc(C(=N)N)cc4)s3)ccc2c1,62%,19.8%,95.9%,101%,88.6%,94.8%,99.3%,107%,103%,104%,99.7%,89.7%,48.1%,101%,91%,94.3%,94.3%,,
C/C=C(\C)C(C(=O)NC1CCCCC1)N(C(=O)C1CCc2cc(F)ccc2O1)c1ccc(Cl)cc1 (stereo not given),101%,98.7%,97.8%,102%,94.5%,97.2%,92.3%,,103%,94.2%,106%,92.6%,96.2%,115%,,109%,95.4%,94.1%,101%
CCN(CC)CCC(CNc1ccnc2cc(Cl)ccc12)c1ccccc1 (stereo not given),34.1%,7.02% (active),92.5%,50.7%,56.5%,-75.2% (active),57.6%,,56.2%,90%,75.8%,15.2%,55.9%,35.3%,43.4%,42.3%,50.7%,39%,
